PubChem BioAssay (Tox21)
Inconclusive results are not listed. Calls of active or inactive are those of the source. Calls come from the whole dose curve; as a rule, active = well fitted inhibition curve with a large enough effect in the repeat runs; inconclusive = weak or mixed curves; inactive = no such curve, though single readings can be large or run the other way.

Molecular target: Cytochrome P450 2C19 (Homo sapiens) (UniProt P33261)
Experiment: Cytochrome P450 Family 2 Subfamily C Member 19 (CYP2C19) small molecule antagonists: luciferase reporter qHTS assay (AID 1671197); note: nearly all actives have a fitted effect of over 65% in size
Details: P450-Glo CYP2C19 enzyme, luciferin luminescence, 1 h; series mostly up to 52.9 µM; activity change, negative = inhibition: at the top concentration
Description: National Center for Advancing Translational Sciences [NCATS]
U.S. Environmental Protection Agency [EPA]
National Institutes of Environmental Health Sciences [NIEHS]
National Toxicology Program [NTP]
U.S. Food and Drug Administration [FDA]
Cytochrome P450 (CYP) enzymes are membrane-bound hemeproteins that play a key role in metabolism of drugs and xenobiotics. Evaluation of the effect of chemicals on CYP isozymes is useful to minimize the adverse drug reactions and toxicities in drug development process. Tox21 chemicals were tested for their effect on CYP enzyme activities by using P450-Glo (TM) screening systems (Promega Corporation, Madison, WI). These systems provide a luminescent method containing proluciferin substrates and are converted to luciferin products by CYP isozymes. The luciferin products formed are detected with a luciferin detection reagent, and the amount of light produced is proportional to CYP activity. P450-Glo (TM) CYP2C19 screening system (Catalog. No. V9880) was used to detect the compounds that interfere in CYP2C19 activity. The positive control compound used for CYP2C19 assay is ketoconazole (Sigma-Aldrich, St. Louis, MO).
Tox21 Assay Protocol Summary:
Two ul of enzyme-substrate mix was dispensed into medium binding white/solid 1536-well plates (Greiner Bio-One North America Inc., Monroe, NC) using a BioRaptr Flying Reagent Dispenser (FRD, Beckman Coulter, Brea, CA). Compounds dissolved in DMSO and positive control (ketoconazole) were transferred to the assay plates at 23 nl using a Pintool station (Wako, San Diego, CA). The assay plates were incubated at room temperature for 10 min. Then 2 ul of NADPH regeneration solution was added to each well of the assay plates using an FRD and incubated at 37C for 1 h. The reaction was stopped by adding 4 ul of detection reagent using an FRD and after 20 min incubation at room temperature the luminescence signal was measured using a ViewLux plate reader (Perkin Elmer, Shelton, CT). Data were expressed as relative luminescence units.
% is set by controls: 0 for no effect and ±100 for the full control effect; potency is the fitted concentration of half-maximal effect.

Chain of Cytochrome P450 2C19 (Homo sapiens) (P33261 whole entry, looked up): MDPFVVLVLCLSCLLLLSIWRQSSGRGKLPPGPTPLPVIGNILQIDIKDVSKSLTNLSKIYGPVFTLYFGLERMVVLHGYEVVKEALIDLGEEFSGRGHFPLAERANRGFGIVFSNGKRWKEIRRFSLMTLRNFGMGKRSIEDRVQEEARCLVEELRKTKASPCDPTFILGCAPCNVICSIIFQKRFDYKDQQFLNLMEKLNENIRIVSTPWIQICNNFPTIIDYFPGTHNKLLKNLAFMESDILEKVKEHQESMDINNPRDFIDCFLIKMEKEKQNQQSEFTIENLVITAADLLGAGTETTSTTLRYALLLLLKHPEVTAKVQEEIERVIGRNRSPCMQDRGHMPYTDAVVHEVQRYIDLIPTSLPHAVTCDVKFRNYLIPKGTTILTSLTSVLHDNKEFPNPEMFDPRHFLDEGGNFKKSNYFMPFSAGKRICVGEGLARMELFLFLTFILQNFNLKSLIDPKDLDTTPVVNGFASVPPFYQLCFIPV

SMILES | activity change, negative = inhibition | Potency
Clc1cc(Cl)c(Cl)nc1Cl | 3.53% [at 115 µM] (inactive) | –
CCN1C=CN(C)C1C (stereo not given) | -8.47% [at 115 µM] (inactive) | –
Cc1ccc(-c2ccccc2C#N)cc1 | – | 17.4 µM (active)
C=C(C)C(=O)OCC(O)CO (stereo not given) | 13.6% (inactive) | –
c1ccc(CCc2ccccc2)cc1 | 1.14% [at 115 µM] (inactive) | –
CC(=O)Nc1ccc(OCC(O)CNC(C)C)cc1 (stereo not given) | 42.2% (inactive) | –
CCOc1ccc2nc(S(N)(=O)=O)sc2c1 | 13.9% (inactive) | –
CCCn1cc[n+](C)c1C | -1.99% [at 115 µM] (inactive) | –
CC(=O)Oc1cccc(C)c1 | -5.94% (inactive) | –
CCCc1ncc(C[n+]2ccccc2C)c(N)n1 | -7.37% (inactive) | –
CN(C)C(=O)Oc1cccc([N+](C)(C)C)c1 | -3.17% (inactive) | –
CC1(C)[C@@H]2CC[C@@]1(C)[C@H](O)C2 | -20.4% [at 115 µM] (inactive) | –
C=CN1CCCCCC1=O | -6.32% [at 115 µM] (inactive) | –
CCCc1nn(C)c2c(=O)[nH]c(-c3cc(S(=O)(=O)N4CCN(C)CC4)ccc3OCC)nc12 | -13.7% (inactive) | –
[Ca+2] | 1.9% [at 115 µM] (inactive) | –
CC1CCC(CO)CC1 (stereo not given) | -0.79% [at 115 µM] (inactive) | –
CCOC(=O)COc1cc(-n2ncc(C(F)(F)F)c(C)c2=O)c(F)cc1Cl | – | 35.6 µM (active)
NC(=O)NC1N=C([O][Al])NC1=O (stereo not given) | -22.5% (inactive) | –
CC12CCC(C(=O)C1=O)C2(C)C (stereo not given) | -9.29% [at 115 µM] (inactive) | –
COc1ccc2cc1Oc1cc3c(cc1OC)CC[N+](C)(C)[C@H]3Cc1ccc(cc1)Oc1c(OC)c(OC)cc3c1[C@@H](C2)[N+](C)(C)CC3 | 2.86% (inactive) | –

SMILES | activity change, negative = inhibition | Potency
Cc1coc2ccccc2c1=O | -12.8% (inactive) | –
NS(=O)(=O)Cc1noc2ccccc12 | -3.6% (inactive) | –
CCOC(=O)C1=NOC(c2ccccc2)(c2ccccc2)C1 | – | 20 µM (active)
O=C(O)CC(C(=O)O)S(=O)(=O)O (stereo not given) | – | 8.94 µM (active)
CN(C)CCN(C)CCN(C)C | -0.721% [at 115 µM] (inactive) | –
CCC(=O)OCc1ccccc1 | 19.9% [at 115 µM] (inactive) | –
CCN1CCOCC1 | – | 22 µM (active)
CC1=C(C/C=C(\C)CCC[C@H](C)CCC[C@H](C)CCCC(C)C)C(=O)c2ccccc2C1=O | -1.31% (inactive) | –
CCOC(=O)c1ccccc1 | 17.2% [at 115 µM] (inactive) | –
CN1CC(=O)N/C1=N/C(=O)Nc1cccc(Cl)c1 | -10.6% (inactive) | –
CN1C(C)(C)CC(O)CC1(C)C | 11.9% [at 115 µM] (inactive) | –
C=C[Si](OC(C)=O)(OC(C)=O)OC(C)=O | -21% [at 115 µM] (inactive) | –
CC(N)C12CC3CC(CC(C3)C1)C2 (stereo not given) | 21.3% (inactive) | –
CCOc1ccccc1OCC | – | 71 µM (active)
CCNS(=O)(=O)c1ccc(C)cc1 | – | 20.6 µM (active)
Nc1ccncc1N | -11.9% (inactive) | –
CC1=CCC(O)(C(C)C)CC1 (stereo not given) | -0.495% [at 115 µM] (inactive) | –
Cc1ccccc1N=C(N)N=C(N)N | 7.61% [at 115 µM] (inactive) | –
COc1cc(C(=O)OC(COCCC(C)C)CN2CCOCC2)cc(OC)c1OC (stereo not given) | – | 3.47 µM (active)
O=Cc1cccc(Br)c1 | – | 18.3 µM (active)
